ELG1 repair inh: inhibitors of ELG1-dependent DNA repair in HEK293T cells; Potency, µM (highest dose often 46.1 µM), for the others: at the top dose activity change, negative = inhibition, usual class: inhibitors; 330,000 tested, 2.3% active; HEK293T ELG1-luciferase reporter, luminescence, 16 h; DNA damage induced by 5-fluorouridine; note: potency is the fitted concentration of half-maximal effect; nearly all actives have a fitted effect of over 55% in size
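DMSO vehicle served as the neutral condition. Each well held 2,000 cells given 5-fluorouridine plus compound; after 16 hr at 37 °C/5% CO2, ONE-Glo was added and luciferase measured 30 min later.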
RORg inh: inhibitors of mouse ROR gamma transcriptional activity; P51450; Drosophila S2 Gal4-RORgamma UAS-luciferase reporter, 20 h; Potency, µM (titrated, usually from 53.6 µM), without a hit: at the highest dose activity change, negative = inhibition, hits mostly inhibitors; 310,000 tested, 5.4% active; AID 2551; note: potency is the fitted concentration of half-maximal effect; nearly all actives have a fitted effect of over 60% in size
Target sequence (P51450 whole entry, looked up, the tested form may be a part): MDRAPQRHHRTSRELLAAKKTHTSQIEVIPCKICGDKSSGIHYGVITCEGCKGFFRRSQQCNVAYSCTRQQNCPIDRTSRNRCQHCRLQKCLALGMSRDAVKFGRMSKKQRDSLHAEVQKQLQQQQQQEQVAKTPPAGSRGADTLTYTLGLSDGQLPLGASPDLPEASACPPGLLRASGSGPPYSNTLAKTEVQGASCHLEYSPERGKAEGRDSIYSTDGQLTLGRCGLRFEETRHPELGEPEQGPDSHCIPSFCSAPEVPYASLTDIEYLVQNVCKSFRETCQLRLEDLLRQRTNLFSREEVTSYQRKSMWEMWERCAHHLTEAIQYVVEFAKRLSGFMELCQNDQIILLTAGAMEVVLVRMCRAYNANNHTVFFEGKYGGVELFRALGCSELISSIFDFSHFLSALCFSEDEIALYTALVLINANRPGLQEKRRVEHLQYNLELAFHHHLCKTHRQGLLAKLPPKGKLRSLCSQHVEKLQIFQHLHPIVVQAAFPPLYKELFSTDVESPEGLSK
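Drosophila Schneider cells stably carrying a metallothionein-driven Gal4 DBD–ROR gamma fusion and a UAS-Photinus luciferase reporter were exposed to compound for 1 hr, then induced with copper sulfate (700 uM final) for 20 hr at ambient temperature before luminescence reading.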
VP16 counter: Gal4-VP16 reporter inhibition counter-screen; Drosophila S2 Gal4-VP16 UAS-luciferase, luminescence, 20 h; Potency, µM (highest dose often 53.6 µM), inactives show top-dose activity, negative = inhibition, most hits filed as inhibitors; 310,000 tested, 3.5% active; AID 2546;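 note: Gal4-VP16 expression switched on by copper sulfate through the metallothionein promoter; potency is the fitted concentration of half-maximal effect; nearly all actives have a fitted effect of over 50% in size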
TSHR antag: human thyrotropin receptor antagonism | P16473 | TSHR-expressing cells, TSH-stimulated cAMP HTRF, 2 h; hits give low values | activity change, negative = inhibition, % at 11.5 µM | 330,000 tested, 0.2% active;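 active = activity change below a set negative limit, meaning inhibition stronger than a set level, cut at about -70% in these data; inconclusive = activity change between two set negative limits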
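Inhibition of cAMP made by TSHR-expressing cells under TSH stimulation (4nM final, EC80; 2 h, 37 deg C) is quantified with a one-step lysis HTRF kit, anti-cAMP cryptate versus cAMP-d2.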
Coupling enz: coupling enzyme interference in Giardia aldolase counter-screen; coupling enzyme system counterscreen, AmpLite Red fluorescence; AID 2472; 290,000 tested, 0.67% active; activity change, negative = inhibition, % at 58.2 µM, hits read low; in the data active = activity change below about -30%
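Counterscreen of the coupled detection system alone, without aldolase: glyceraldehyde-3-phosphate coupling enzymes plus AmpLite Red readout. Compounds at 57.5 uM final, 10 min RT preincubation, 20 min RT reaction, fluorescence 525/598 nm.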
* marks the source's active call; other numbers are inactive results; ? = inconclusive; . = no result given; [ ] = dose if it differs, or a comment. Compounds with a hit are over-represented: about 8% of the library has one in this group of screens. Unless noted, calls come from the whole dose curve; as a rule, active = well fitted curve in the direction sought with a large enough effect; inconclusive = small, poorly fitted or top-dose-only effect, or another doubt; inactive = no such curve, though single readings can be large; an effect the other way counts as inactive or inconclusive. % is set by controls: 0 for no effect and ±100 for the full control effect.

SMILES | ELG1 repair inh | RORg inh | VP16 counter | TSHR antag | Coupling enz
O=C(N=C1SC2CS(=O)(=O)CC2N1c1cccc(Cl)c1Cl)C1CC1 (stereo unspecified) | 13% | -4% | -14% | 3 | .
CCN1CCN(c2ccc(S(=O)(=O)N3CCOCC3)cc2NC(=O)/C=C/c2ccc([N+](=O)[O-])cc2)CC1 | 12% | . | . | 0 | .
O=NNc1nc2ccccc2n1Cc1ccccc1 | ? | 1.8µM* | 2.8µM* | -12 | 3
Cc1nnn(-c2nonc2N)c1C(=O)N/N=C/c1cccc2ccccc12 | 9% | -116% | 13µM* | -12 | 3
O=C(NC(=S)Nc1ccccc1N1CCCCC1)c1ccco1 | ? | 3.2µM* | 4µM* | -11 | 3
C#CCCCC(=S)Nc1ccccc1 | . | -7% | 5% | . | 3
COc1ccccc1N1CCN(C(c2ccccc2Cl)c2nnnn2C(C)(C)C)CC1 (stereo unspecified) | . | ? | ? | . | -1
COc1cc(-c2cc(C(=O)Nc3ccc(O)cc3)c3ccccc3n2)cc(OC)c1OC | 5.8µM* | 17% | -13% | 0 | 0
CCCNC(=S)Nc1ccc(CC(=O)OC)cc1 | 9% | -40% | 7% | 6 | 1
Oc1ccc(CNc2cccc(C(F)(F)F)c2)c2cccnc12 | . | . | . | -8 | .
CN(C)c1ccc(C(=O)N/N=C/c2ccccn2)cc1 | ? | 13µM* | ? | -11 | 1
COc1cccc(OCC(=O)NN=C2c3ccccc3-c3ccccc32)c1 | ? | -44% | -6% | 21 | -2
Cc1ccnc(NC(=O)c2ccc3c(c2)OCO3)c1 | ? | 13µM* | ? | 1 | -18
Cc1cc(C(F)(F)F)nn1CC(=O)NNC(=S)NCC(C)C | 4% | 7.1µM* | -20% | 3 | 1
CCN1CCN(c2ccc(Cl)cc2NC(=O)c2ccc(-n3nc(C)cc3C)cc2)CC1 | 15µM* | . | . | -3 | .
COc1ccc(/C=N/Nc2nc3ccccc3[nH]2)c(OC)c1OC | ? | 13µM* | -25% | 2 | -1
CC(C)NC(=O)c1onc(CSc2ccc(F)cc2)c1C(=O)O | 11% | -2% | -5% | 19 | 8
COc1ccc(-c2nc(CSCC(=O)N3CCc4ccccc4C3)c(C)o2)cc1OC | ? | -13% | -13% | 1 | -5
CC(=O)c1ccc(NC(=O)CS(=O)(=O)c2cn(CC(=O)N3CCOCC3)c3ccccc23)cc1 | 7% | 15% | -1% | -3 | 2
Cc1ccc(NC(=O)COC(=O)C2CC3CCCC(C2)C3=O)c([N+](=O)[O-])c1 (stereo unspecified) | 0% | . | . | -5 | .
CCc1cc(C(=O)NNC(=O)CCl)sc1C | -3% | 10µM* | 17% | -5 | -1
COc1ccc(C(=O)NC(=S)Nc2nc(C)c(C(=O)N(C)C)s2)cc1 | 21% | ? | -5% | 4 | 8
CCN(c1ccccc1)S(=O)(=O)c1cc(C(=O)Nc2cccc(Cl)c2)ccc1F | 23µM* | 14% | -19% | -16 | 2
CC(NC(=O)C(C)N1c2cccc3cccc(c23)S1(=O)=O)c1ccccc1 (stereo unspecified) | ? | 17% | -15% | -6 | -6
O=C(Nc1nnc(-c2cccnc2)o1)c1cccc(Cl)c1 | 16µM* | 0.5µM* | 0.71µM* | 8 | 1
SMILES | ELG1 repair inh | RORg inh | VP16 counter | TSHR antag | Coupling enz
Cc1cc(C)n(-c2nc(N(C)C)nc(N(C)C)n2)n1 | -5% | 2.8µM* | 7.1µM* | -8 | -2
COc1ccc(S(=O)(=O)NNC(=O)Nc2ccc(C)cc2C)c(OC)c1 | -1% | 9% | 1% | -5 | 11
COC(=O)[C@@]1(Cc2ccc(F)cc2)[C@@H]2C(=CC(=O)[C@H]2CC(=O)C(=O)N2CCCC2)CN1C(=O)c1ccccc1 | . | 14µM* | ? | . | -1
COc1ccc(NC(=O)Cc2c[nH]c3ccccc23)cc1S(=O)(=O)N1CCCCC1 | -9% | ? | -7% | -75* | -1
COC(=O)C1=C(C)N(Cc2ccccc2)C(=NCC2CC2)N[C@H]1c1ccc(Br)cc1 | . | ? | ? | 1 | -1
O=C(Nc1ccc(Cl)cc1)N1CCN(c2ccc3nnc(-c4ccc(F)cc4)n3n2)CC1 | 4.6µM* | 32% | -6%[0.365 µM] | 12 | 1
